# Laboratory results taken from PubChem BioAssay AID686978 (National Center for Advancing Translational Sciences (NCATS), 2013).
# Hit rate of the full screen: of about 420,000 compounds, about 64,000 (15%) were called active. Another 27% or so got no clear call; they are omitted. The call rests on the fitted dose curve; in most records, active means well fitted inhibition curve with a large enough effect; inconclusive means small, poorly fitted or top-dose-only effect; inactive means flat fitted curve, though single readings scatter. These entries were drawn from the full list. Entries that show only a call come without a potency.
# Assay: qHTS for Inhibitors of human tyrosyl-DNA phosphodiesterase 1 (TDP1): qHTS in cells in absence of CPT; further: nearly all actives have a fitted effect of over 55% in size
# Conditions: DT40 Tdp1-/- hTDP1 cells, no CPT, ATP luminescence, 48 h; activity change, negative = growth inhibition: at 46.2 µM (top of the series)
# In short: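 No-CPT arm: Tdp1-/-;hTDP1 DT40 cells (400/well) plus compounds, incubated ≥48 hr at 37 °C. Readout CellTiter-Glo luminescence.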
# Potency means the concentration at half of the fitted maximal effect.
row,SMILES,Potency
1,CCCCc1nc2ccc(F)cc2cc1C,inactive
2,CC(C)(C)n1nc2c(c1NC(=O)c1cc3ccccc3o1)CSC2,inactive
3,Cc1ccc(C(=O)NN(CCC#N)C2=NS(=O)(=O)c3ccccc32)cc1,inactive
4,Cc1ccc2[nH]c3c(=O)n(CC(=O)NCCc4ccc(Cl)cc4)ncc3c2c1,inactive
5,CC1(C)C2CC=C(/C=N/NC(=O)C3CC3)C1C2 (stereo unspecified),inactive
6,CCOc1ccc(N2C(=O)CC(N(O)c3ccccc3)C2=O)cc1 (stereo unspecified),inactive
7,CSc1nsc(SCC(=O)Nc2cc(C(=O)O)ccc2C)n1,inactive
8,O=c1c([N+](=O)[O-])cccn1Cc1ccc(F)cc1Cl,20.6 µM (active)
9,FC(F)(F)c1nnc2c3ccccc3c(Cl)nn12,6.51 µM (active)
10,O=C1c2ccccc2C(=O)N1c1ccccc1S(=O)C(F)(F)F (stereo unspecified),inactive
11,C/C=N/N(c1ccccc1)c1ccccc1,inactive
12,COc1cccc(-c2nn(-c3ccccc3)cc2/C=C(\C#N)C(=O)NCCCn2ccnc2)c1,20.6 µM (active)
13,CCC(C)[C@H](NC(=O)N1CCn2c1nc1ccccc12)C(=O)NCc1ccc(OC)cc1 (stereo partly specified),16.4 µM (active)
14,CC[C@@H](C)[C@@H](C(=O)N1CCN(C(=O)OC(C)(C)C)CC1)n1cc(CCC(=O)O)nn1,inactive
15,O=C(COC(=O)C1CC2C=CC1C2)Nc1ccccc1 (stereo unspecified),inactive
16,Cc1[nH]c2ccccc2c1C(=O)C(=O)N(C)c1ccccc1,inactive

row,SMILES,Potency
1,CN(c1ccccc1)S(=O)(=O)c1ccc(Cl)c(C(=O)OCC(=O)N2CCOCC2)c1,inactive
2,Cc1cc(NC(=O)CCC(=O)N(CC(=O)NCC2CCCO2)c2ccccc2)no1 (stereo unspecified),inactive
3,COc1ccc(NC(=O)COc2ccc(C(=O)OCC(=O)N(C)C3CCS(=O)(=O)C3)cc2OC)cc1 (stereo unspecified),inactive
4,COc1ccc(SCc2noc(C(=O)NCC3CCCO3)c2C(=O)O)cc1 (stereo unspecified),inactive
5,CC12C(=O)N(n3cnnc3)C(=O)C1C1C=CC2C1 (stereo unspecified),inactive
6,CN=C(NC#N)NCCSCc1nc[nH]c1C,inactive
7,Cc1nnc(SCC(=O)N2CCc3ccccc3C2)s1,inactive
8,CCOC(=O)C1=C(CC)Nc2ccccc2N=C1N,inactive
9,COc1ccccc1OCCCCCCN1CCN(C)CC1,inactive
10,CC1CCCCC12NC(=O)N(CC(=O)Nc1ccc(S(=O)(=O)Nc3ncccn3)cc1)C2=O (stereo unspecified),inactive
11,COc1cccc(-c2nn(C)c3sc(C(=O)N4CCN(c5ccccc5)CC4)cc23)c1,23.1 µM (active)
12,CC(C)(C)NC(=O)C(=O)NCc1ccncc1,inactive
13,O=C(Nc1ccncc1)c1ccc([N+](=O)[O-])cc1Cl,inactive
14,CCCCCc1ccc(-c2ccc(C(=O)O)cc2)nc1,inactive
15,O=C(O)C1=CCCN(CCON=C(c2ccccc2)c2ccccc2)C1,inactive
